PubChem BioAssay
Active and inactive are the calls of the source. Unless noted, the rule behind the calls is not given here.

Key:
[1] = system: Wnt5a (protein binding on small-molecule microarray); test: Wnt5a binders on small-molecule microarray, primary screen, biophysical, 635/667 nm fluorescence (AID 1142); details: 635 nm fluorescence, higher = more signal;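 note: fluorescence read at 667 nm with signal to noise per printed feature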
[2] = cell viability in Huh7 cells, primary screen, cytotoxicity control for HCV replication inhibitor project, CellTiter-Glo luminescence, basal, 48 h (AID 1143); details: Huh7 HCV replicon, higher = more signal, called active from +8 up or from −8 down;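 note: Huh7 hepatoma cells carrying a hepatitis C replication reporter with no stimulus; test concentration not given here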
[3] = P. aeruginosa biofilm formation inhibitors, primary screen, PAO1 strain, BacTiter-Glo luminescence, LB-PBS (AID 1144); details: 12 h, higher = more signal
[4] = CREB reporter modulators without forskolin, primary screen, cell-based, PC12, CRE-LacZ reporter, unstimulated (AID 1145); details: no forskolin, luminescence, 4.5 h, higher = more signal, called active from +8 up or from −8 down
[5] = CREB reporter modulators under forskolin, primary screen, cell-based, PC12, CRE-LacZ reporter, forskolin-stimulated (AID 1146); details: luminescence, 4.5 h, higher = more signal, called active from +8 up or from −8 down;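 note: PC12 cells with 6xCRE LacZ reporter stimulated by forskolin 10 µM; beta-galactosidase reporter signal reflecting CREB driven transcription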
[6] = target: Streptavidin (Streptomyces avidinii) (UniProt P22629); test: streptavidin binders on small-molecule microarray, primary screen, artefact control for SMM compound annotation, biophysical, 635/667 nm fluorescence (AID 1147); details: streptavidin binding, higher = more signal;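 note: signal reflects streptavidin binding to arrayed compounds as a control protein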
[7] = small-molecule binders of probe aInhba, primary screen, biochemical, small-molecule microarray, 635/667 nm fluorescence (AID 1148); details: higher = more signal;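 note: score merges 667nm spot fluorescence with signal-to-noise for antibody binding to printed compounds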
Torsin-1A (Homo sapiens) [8] = target: Torsin-1A (Homo sapiens) (UniProt O14656); test: torsin A binders from cell lysate, primary screen, small-molecule microarray, wild-type, 635/667 nm (AID 1149); details: COS7 hTOR1A-WT lysate, 635 nm fluorescence, higher = more signal
Torsin-1A (Homo sapiens) [9] = target: Torsin-1A (Homo sapiens) (UniProt O14656); test: small-molecule binders of mutant TOR1A in lysate, primary screen, cell lysate, small-molecule microarray, COS7 lysate, 635/667 nm fluorescence (AID 1150); details: COS7 hTOR1A mutant lysate, 635 nm fluorescence, higher = more signal;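 note: score pools 667 nm emission and signal to noise measuring lysate protein binding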
[10] = system: Sonic hedgehog protein (Shh); test: small-molecule binders of Shh protein, primary screen, biochemical, small-molecule microarray, 635/667 nm fluorescence (AID 1151); details: small-molecule microarray binding, 635 nm fluorescence; higher = more signal;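 note: Shh protein binding to compounds spotted on small-molecule microarray slides; score combines spot fluorescence intensity with signal-to-noise across triplicate slides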
[11] = E. coli DRC41 culture turbidity changes, primary screen, E. coli filamentation inducer project, strain DRC41, OD650, 48 h (AID 1152);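 note: E. coli MC1000 strain DRC41 lacking acrAB efflux pump and sulA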; details: E. coli DRC41 (acrAB sulA), higher = more signal, called active from +8 up or from −8 down
[12] = small-molecule binders of probe aLefty1, primary screen, biochemical, small-molecule microarray, 635/667 nm fluorescence (AID 1153); details: higher = more signal;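 note: score merges spot fluorescence with signal-to-noise ratio from the scanned slide images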
[13] = PSAC antagonists in infected red cells, primary screen, cell-based, P. falciparum Indochina, OD700, 1 h (AID 1154); details: P. falciparum Indochina infected RBC osmotic lysis, higher = more signal, called active from +8 up or from −8 down
[14] = PSAC antagonists in infected red cells, primary screen, cell-based, P. falciparum Indochina, OD700, 2 h (AID 1155);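 note: lysis reports solute entry through the parasite surface anion channel PSAC; channel blockers reduce lysis of infected cells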; details: P. falciparum Indochina infected erythrocytes, osmotic lysis OD700; higher = more signal, called active from +8 up or from −8 down
[15] = osmotic lysis modulators in infected erythrocytes, primary screen, PSAC antagonist project, cell-based, P. falciparum Indochina, OD700, 3 h (AID 1156); details: higher = more signal, called active from +8 up or from −8 down
[16] = PSAC antagonists in infected red cells, primary screen, cell-based, P. falciparum Indochina, OD700, 18 h (AID 1157); details: P. falciparum Indochina infected erythrocytes, osmotic lysis OD700, 18 h; higher = more signal, called active from +8 up or from −8 down
[17] = modulators of S6 phosphorylation in cells, primary screen, cell-based, A549, cytoblot, luminescence, serum-stimulated (AID 1158); details: A549 phospho-S6 cytoblot, 5 h, higher = more signal;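 note: serum-stimulated A549 lung adenocarcinoma cells; signal is phosphorylated S6 detected by cytoblot immunostaining with HRP secondary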
[18] = target: NADPH oxidase 2 (Homo sapiens) (UniProt P04839); test: NOX2-dependent H2O2 signal modulators, primary screen, NOX inhibitor project, cell-based, HEK293-NOX2, PMA-stimulated, Amplex Red fluorescence (AID 1159); details: 45 min, higher = more signal, called active from +8 up or from −8 down; note: test concentration not given here
[19] = target: NADPH oxidase 4 (Homo sapiens) (UniProt Q9NPH5); test: NOX4-dependent H2O2 signal modulators, primary screen, NOX inhibitor project, cell-based, HEK293-NOX4, tetracycline-induced, Amplex Red fluorescence (AID 1160); details: 45 min, higher = more signal, called active from +8 up or from −8 down
[20] = target: NADPH oxidase 5 (Homo sapiens) (UniProt Q96PH1); test: NOX5-dependent H2O2 signal modulators, primary screen, NOX inhibitor project, cell-based, HEK293-NOX5, Amplex Red fluorescence (AID 1161); details: HEK293-NOX5, ionomycin, 45 min, higher = more signal
Chain of NADPH oxidase 5 (Homo sapiens) (Q96PH1 whole entry, looked up): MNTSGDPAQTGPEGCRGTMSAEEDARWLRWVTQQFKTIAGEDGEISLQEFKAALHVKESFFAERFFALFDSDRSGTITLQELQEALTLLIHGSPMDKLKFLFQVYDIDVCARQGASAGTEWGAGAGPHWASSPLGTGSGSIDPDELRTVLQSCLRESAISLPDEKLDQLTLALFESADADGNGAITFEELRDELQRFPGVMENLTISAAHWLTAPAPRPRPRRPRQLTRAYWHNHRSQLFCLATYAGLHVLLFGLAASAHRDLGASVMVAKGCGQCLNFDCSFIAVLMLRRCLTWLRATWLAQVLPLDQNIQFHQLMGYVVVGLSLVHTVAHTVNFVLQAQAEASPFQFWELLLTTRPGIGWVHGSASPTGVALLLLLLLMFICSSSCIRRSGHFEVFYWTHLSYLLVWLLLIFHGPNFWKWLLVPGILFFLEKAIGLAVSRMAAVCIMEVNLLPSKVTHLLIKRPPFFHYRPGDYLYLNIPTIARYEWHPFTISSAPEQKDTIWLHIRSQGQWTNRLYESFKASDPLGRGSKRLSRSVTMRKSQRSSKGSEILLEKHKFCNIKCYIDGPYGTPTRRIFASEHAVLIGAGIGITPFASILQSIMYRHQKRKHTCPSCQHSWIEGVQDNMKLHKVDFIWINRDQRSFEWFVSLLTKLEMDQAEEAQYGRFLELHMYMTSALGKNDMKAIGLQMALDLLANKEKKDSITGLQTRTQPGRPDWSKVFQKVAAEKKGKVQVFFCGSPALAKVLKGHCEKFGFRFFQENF

Chain of Torsin-1A (Homo sapiens) (O14656 whole entry, looked up): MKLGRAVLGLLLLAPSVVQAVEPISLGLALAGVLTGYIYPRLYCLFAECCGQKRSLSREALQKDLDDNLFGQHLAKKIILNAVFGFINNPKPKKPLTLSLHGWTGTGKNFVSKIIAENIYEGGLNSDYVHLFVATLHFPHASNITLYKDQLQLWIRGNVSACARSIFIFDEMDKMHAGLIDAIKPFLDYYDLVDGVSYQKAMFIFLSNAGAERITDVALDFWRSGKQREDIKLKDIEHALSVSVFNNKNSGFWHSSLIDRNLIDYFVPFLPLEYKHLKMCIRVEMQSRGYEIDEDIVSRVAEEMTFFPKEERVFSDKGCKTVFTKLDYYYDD
Chain of NADPH oxidase 4 (Homo sapiens) (Q9NPH5 whole entry, looked up): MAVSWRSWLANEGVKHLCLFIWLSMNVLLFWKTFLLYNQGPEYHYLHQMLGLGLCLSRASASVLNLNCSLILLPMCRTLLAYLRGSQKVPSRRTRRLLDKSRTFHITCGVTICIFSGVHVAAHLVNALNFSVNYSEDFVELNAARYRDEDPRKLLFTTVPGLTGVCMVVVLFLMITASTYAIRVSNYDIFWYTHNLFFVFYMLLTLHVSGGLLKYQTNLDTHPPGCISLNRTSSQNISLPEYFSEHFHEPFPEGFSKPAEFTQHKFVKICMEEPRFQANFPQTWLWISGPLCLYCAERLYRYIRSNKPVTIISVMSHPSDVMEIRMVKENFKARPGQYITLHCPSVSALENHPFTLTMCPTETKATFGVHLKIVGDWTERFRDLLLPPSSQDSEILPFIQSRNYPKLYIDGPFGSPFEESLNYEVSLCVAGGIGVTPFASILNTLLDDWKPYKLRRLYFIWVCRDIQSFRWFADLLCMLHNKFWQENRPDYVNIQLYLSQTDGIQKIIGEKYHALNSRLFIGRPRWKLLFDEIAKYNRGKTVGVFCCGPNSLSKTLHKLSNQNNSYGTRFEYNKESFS
Chain of Streptavidin (Streptomyces avidinii) (P22629 whole entry, looked up): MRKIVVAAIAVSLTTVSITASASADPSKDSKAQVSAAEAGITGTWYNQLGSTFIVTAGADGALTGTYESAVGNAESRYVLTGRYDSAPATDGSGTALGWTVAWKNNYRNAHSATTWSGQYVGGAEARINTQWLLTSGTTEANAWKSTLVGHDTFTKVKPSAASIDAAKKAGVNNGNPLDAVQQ
Chain of NADPH oxidase 2 (Homo sapiens) (P04839 whole entry, looked up): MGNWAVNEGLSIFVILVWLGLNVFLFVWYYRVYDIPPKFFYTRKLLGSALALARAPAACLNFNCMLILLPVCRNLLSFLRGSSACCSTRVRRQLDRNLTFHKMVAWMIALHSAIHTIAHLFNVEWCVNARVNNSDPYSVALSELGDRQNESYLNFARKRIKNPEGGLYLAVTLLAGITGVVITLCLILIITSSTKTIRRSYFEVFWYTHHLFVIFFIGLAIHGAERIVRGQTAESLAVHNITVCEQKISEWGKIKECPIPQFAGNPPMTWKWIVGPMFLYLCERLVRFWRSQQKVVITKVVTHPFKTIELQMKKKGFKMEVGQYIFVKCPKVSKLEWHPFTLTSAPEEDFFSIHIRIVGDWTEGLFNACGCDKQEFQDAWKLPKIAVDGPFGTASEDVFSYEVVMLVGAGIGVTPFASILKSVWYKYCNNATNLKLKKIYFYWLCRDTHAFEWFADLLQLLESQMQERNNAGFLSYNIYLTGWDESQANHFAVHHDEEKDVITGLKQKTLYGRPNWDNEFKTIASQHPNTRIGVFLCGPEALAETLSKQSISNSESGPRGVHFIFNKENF

Compound	composite z-score [1]	z-score [2]	z-score [3]	z-score [4]	z-score [5]	composite z-score [6]	composite z-score [7]	composite z-score (Torsin-1A (Homo sapiens) [8])	composite z-score (Torsin-1A (Homo sapiens) [9])	composite z-score [10]	z-score [11]	composite z-score [12]	z-score [13]	z-score [14]	z-score [15]	z-score [16]	z-score [17]	z-score [18]	z-score [19]	z-score [20]
CO[C@H]1COC(=O)[C@@H](C)COC(=O)[C@@H](OCc2ccccc2)C=C[C@@H]1C	0.007	-0.0174 (inactive)	0.304 (inactive)	-0.0293 (inactive)	-0.803 (inactive)	-0.136	-0.016	0.743	-0.253	0.214	-0.303 (inactive)	-0.235	-0.347 (inactive)	0.32 (inactive)	0.328 (inactive)	-0.0659 (inactive)	-0.286	0.237 (inactive)	0.566 (inactive)	-0.609
COC(=O)NCC=Cc1nc(CCCO)co1	0.134	-0.068 (inactive)	0.633 (inactive)	0.286 (inactive)	-0.0562 (inactive)	0.362	-0.353	0.519	0.802	0.883	-0.0186 (inactive)	-0.164	0.0325 (inactive)	0.496 (inactive)	-0.304 (inactive)	-0.145 (inactive)	-0.726	-0.745 (inactive)	0.996 (inactive)	0.449
COc1ccc(O[C@H]2C=C[C@@H](c3ccccc3)O[C@@H]2CON=C(C)CCC(=O)OC[C@H]2O[C@H](c3ccccc3)C=C[C@@H]2Oc2ccc(OC)cc2)cc1	-0.874	-0.461 (inactive)	0.107 (inactive)	-0.887 (inactive)	0.593 (inactive)	0.204	-0.0136	-2.42	-1.43	2.02	0.274 (inactive)	0.64	0.99 (inactive)	0.328 (inactive)	0.104 (inactive)	0.464 (inactive)	-0.661	-0.2 (inactive)	0.988 (inactive)	-0.925
O=C1[C@H]2[C@H]3[C@H](O)[C@H](O)CC(=NOC[C@@H](O)COCc4ccco4)[C@H]3CC[C@H]2C(=O)N1Cc1ccccc1	-0.0661	-0.734 (inactive)	0.448 (inactive)	-0.474 (inactive)	0.479 (inactive)	-0.68	-0.182	0.246	0.462	1.38	0.0413 (inactive)	-0.154	0.376 (inactive)	-0.599 (inactive)	-0.409 (inactive)	-1.53 (inactive)	1.43	-0.0116 (inactive)	0.967 (inactive)	0.0182
COC(=O)C=CCCc1coc(C=CCNC(=O)OC)n1	0.4	-0.0328 (inactive)	-0.0662 (inactive)	0.38 (inactive)	0.702 (inactive)	0.0242	0.432	0.583	0.205	1.15	-0.747 (inactive)	0.632	1.78 (inactive)	0.713 (inactive)	1.13 (inactive)	0.247 (inactive)	0.41	0.575 (inactive)	0.532 (inactive)	0.21
